PubChem BioAssay (NCATS)
Inconclusive results are not listed. The source made the active and inactive calls. Calls come from the whole dose curve; as a rule, active = well fitted inhibition curve with a large enough effect; inconclusive = small, poorly fitted or top-dose-only effect; inactive = flat fitted curve, though single readings scatter.
% is set by controls: 0 for no effect and ±100 for the full control effect.

These molecules were tested on CRL-7250 (assay: Cytotoxic Profiling of Annotated Libraries Using Quantitative High-Throughput Screening (AID 1296008; note: nearly all actives have a fitted effect of over 60% in size)). Settings: Five cell lines viability, CellTiter-Glo ATP luminescence, 48-72 h; max response: hits give low values.
How it was run: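 Cytotoxicity was measured as CellTiter-Glo ATP luminescence, read after 10 min at room temperature. Compound treatment of the cells lasted 48 or 72 hr at 37 degrees Celsius in a qHTS format.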
In the case of `CCC(=O)O[C@H]1C(C)(C)[C@H]([C@@H](O)C(=O)OC)[C@]2(C)C(=O)[C@@]1(O)[C@H]1O[C@]13C1CC(=O)O[C@@H](c4ccoc4)[C@]1(C)CCC32` (some centres undefined), the max response is reported as 0.287% (inactive).
`O=C(/C=C/c1ccc(O)cc1)OC1[C@H](O)CC(O)(C(=O)O)C[C@H]1O` (some centres undefined) was tested, and the max response was -9.1% (inactive).
In the case of `CC(=O)C=C=C1C(C)(C)CC(O[C@@H]2O[C@H](CO)[C@@H](O)[C@H](O)[C@H]2O)CC1(C)O` (some centres undefined), the outcome is reported as “inactive”.
For `C=C(CO[C@@H]1O[C@H](CO[C@@H]2OC[C@](O)(CO)[C@H]2O)[C@@H](O)[C@H](O)[C@H]1O)C1Cc2cc(C(C)=O)ccc2O1` (some centres undefined), the max response was -1.55% (inactive).
`OC1CCC(Nc2ncc3nc(Nc4c(F)cc(F)cc4F)n([C@H]4CCOC4)c3n2)CC1` (some centres undefined) was tested, and the max response was -2.71% (inactive).
In the case of `CC(=O)c1c(O)cc(O[C@@H]2O[C@H](CO)[C@@H](O)[C@H](O)[C@H]2O)cc1O`, the max response is reported as -2.16% (inactive).
In the case of `COc1cc(/C=C/C(=O)OC[C@H]2O[C@@](CO)(O[C@H]3O[C@H](CO)[C@@H](O)[C@H](O)[C@H]3O)[C@@H](OC(=O)/C=C/c3ccc(O)c(OC)c3)[C@@H]2O)ccc1O`, the max response is reported as -25.3% (inactive).
For `CC(C)C[C@H](CC(=O)NO)C(=O)N[C@H](C(=O)N[C@@H](C)C(=O)NCCN)C(C)(C)C`, the outcome was “inactive”.
For `CC(C)=CCC[C@](C)(O)[C@H]1CC[C@]2(C)[C@@H]1[C@H](O)CC1[C@@]3(C)CC[C@H](O)C(C)(C)C3[C@@H](O[C@@H]3O[C@H](CO)[C@@H](O)[C@H](O)[C@H]3O[C@@H]3OC[C@@H](O)[C@H](O)[C@H]3O)C[C@]12C` (some centres undefined), the max response was -0.925% (inactive).
